# System: RAF1
# Settings: concentration: 1 μM,replicates: in singlicate; n = 1
# 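Also: KINOMEscan kinase panel screen.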
row,Compound,%Inh [%]
1,O=C(Nc1ccccc1)c1cccc(Oc2ccc3nccn3n2)c1,78
2,Cc1ccc(CC(=O)N2CCc3cc(-c4cn(C)c5ncnc(N)c45)ccc32)cc1 [GSK2634758],7
3,COC(=O)c1cccc(NC(=O)NC2CCN(c3ccnc(NCc4ccc(F)cc4)n3)CC2)c1 [GSK1379860],15
4,Cc1n[nH]c2cc(Nc3ccnc(Nc4cccc(CN5CCOCC5)c4)n3)ccc12 [GW682569],0
5,CCN1CCN(CCCC(=O)Nc2n[nH]c3nc(-c4ccc(O)cc4)c(Br)cc23)CC1 [SB-731579],17
6,COc1ccc(Nc2nccc(N3CCC(NC(=O)c4cccc(C#N)c4)C3)n2)cc1 (stereo not shown) [GSK1379730],0
7,C[C@@H](Oc1cc(-n2cnc3cc(-c4ccncc4)ccc32)sc1C(N)=O)c1ccccc1Cl [GSK479719],13
8,Cc1nnc(-c2ccc3occ(-c4ccc(S(C)=O)cc4)c3n2)o1 (stereo not shown),14
9,Cn1cc(-c2cccc3c(N)c(C(N)=O)nnc23)cn1,0
10,Cl.Nc1n[nH]c2cc(-c3ccccn3)ccc12 [GSK2189892],6
11,COc1cccc(CNC(=O)NC2CCN(c3ccnc(Nc4cc(OC)c(OC)c(OC)c4)n3)C2)c1 (stereo not shown) [GSK1379765],21
12,Cc1ccc(C(=O)Nc2ccc(Oc3ccc4nc(NC(=O)C5CC5)cn4c3)c(F)c2)c(=O)n1-c1ccccc1,82
13,Cc1cccc2c(-c3ccncc3)c(-c3ccc(F)cc3)nn12.Cl [GW461487],11
14,C[C@@H](Oc1cc(-n2cnc3ccc(-c4ccncc4)cc32)sc1C(N)=O)c1ccccc1Cl [GSK483724],11
15,CNC(=O)c1ccccc1Nc1nc(Nc2cccc(CS(C)(=O)=O)c2)ncc1C.O=CO [GSK1520489],2
16,COc1cc2c(Nc3ccc(NC(=O)c4ccccc4)cc3)ncnc2cc1OCCCN1CCOCC1 [GSK301329],1
17,O=C(Nc1ccc(Oc2ccc3nc(NC(=O)C4CC4)cn3n2)c(F)c1)c1cccn(-c2ccccc2)c1=O,87

row,Compound,%Inh [%]
1,COc1cc(Nc2nccc(N3CCC(NC(=O)c4cccc(C#N)c4)C3)n2)cc(OC)c1OC (stereo not shown) [GSK1379751],26
2,CC(C)S(=O)(=O)N1CCN(Cc2ccc3c(c2)nc(NC(=O)c2ccsc2)n3C[C@H](O)c2ccccc2)CC1 [GW635815],6
3,Cn1ccc2ncnc(Oc3ccc(NC(=O)Nc4cccc(C(F)(F)F)c4)c(F)c3)c21,80
4,Cc1ccc2c(-c3ccnc(Nc4ccc(C(F)(F)F)cc4)n3)cnn2n1 [GW819776],15
5,C[C@@H]1CNc2c(sc3ccc4nc(-c5ccncc5)ccc4c23)C(=O)N1,0
6,Cn1ccc2ncnc(Oc3ccc(NC(=O)Nc4cccc(C(F)(F)F)c4)c(Cl)c3)c21,80
7,COc1cccc(OC)c1C(=O)Nc1cccc(-c2nn3ccccc3c2-c2ccnc(Nc3cccc(F)c3)n2)c1 [GSK361065],29
8,CN1CCN(CCCNc2nccc(-c3c(-c4ccc(F)cc4)nn4cc(C(N)=O)ccc34)n2)CC1 [GW622475],35
9,CCCC(=O)Nc1n[nH]c2ncccc12 [SB-601436],0
10,Cn1ccc2ncnc(Oc3ccc(NC(=O)Nc4cc(C(C)(C)C)on4)c(Cl)c3)c21,78
11,Cl.c1ccc(Oc2ccc(Nc3ccnc4cc(-c5ccc(CN6CCNCC6)o5)ccc34)cc2)nc1 [GW567142],0
12,CC(=O)Nc1ccc(-c2cc3ncnc(SCC(=O)O)c3s2)cc1,14
13,Cc1ccc(Nc2ccnc(Nc3ccc4c(c3)CS(=O)(=O)C4)n2)cc1O.Cl [GW579362],42
14,COc1cccc(C2=C(Nc3cccc(Cl)c3)C(=O)NC2=O)c1 [SB-341556],11
15,OCCn1cc(-c2cnc3nnn(Cc4ccc5ncccc5c4)c3n2)cn1,0
16,Cn1ccc2ncnc(Oc3ccc(NC(=O)Nc4cncc(C(F)(F)F)c4)c(Cl)c3)c21,100
17,CN(c1cccc(CNc2nc(Nc3ccc4c(c3)CC(=O)N4)ncc2C(F)(F)F)c1)S(C)(=O)=O,0
